Results from PubChem BioAssay.

Experiments:
PEG-3 [1] = molecular target: PEG-3 (UniProt Q6IN02); assay: inhibition of PEG-3 promoter-driven reporter – cell-based, HeLa, luciferase, CREF/GAPDH counter-screen panel, dose response (AID 624167); conditions: CREF/GAPDH counter-screens; HeLa PEG-Prom luciferase reporter, overnight, run 1, dose range 1, at 100 µM (top of the series) unless noted
PEG-3 [2] = molecular target: PEG-3 (UniProt Q6IN02); assay: as above; conditions: CREF/GAPDH counter-screens; HeLa PEG-Prom luciferase reporter, overnight, run 2, dose range 1, at 100 µM (top of the series) unless noted

PEG-3, sequence (Q6IN02 whole entry, looked up): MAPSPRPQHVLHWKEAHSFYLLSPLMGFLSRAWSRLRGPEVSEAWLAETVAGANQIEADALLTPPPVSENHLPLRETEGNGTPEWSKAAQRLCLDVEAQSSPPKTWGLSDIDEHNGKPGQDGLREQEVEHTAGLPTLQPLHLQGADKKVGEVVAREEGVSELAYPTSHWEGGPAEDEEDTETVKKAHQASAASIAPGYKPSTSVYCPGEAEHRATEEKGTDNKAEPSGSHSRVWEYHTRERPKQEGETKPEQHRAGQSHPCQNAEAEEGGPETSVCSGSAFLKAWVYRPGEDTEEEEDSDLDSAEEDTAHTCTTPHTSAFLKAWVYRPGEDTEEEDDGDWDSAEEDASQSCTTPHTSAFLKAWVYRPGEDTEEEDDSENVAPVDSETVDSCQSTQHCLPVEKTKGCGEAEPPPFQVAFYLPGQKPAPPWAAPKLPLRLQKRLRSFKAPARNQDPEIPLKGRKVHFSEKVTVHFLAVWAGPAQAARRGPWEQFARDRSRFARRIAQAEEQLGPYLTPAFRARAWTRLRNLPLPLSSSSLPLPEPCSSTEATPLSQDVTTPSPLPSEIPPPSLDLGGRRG

Row | SMILES | inhibition (PEG-3 [1]) [%] | inhibition (PEG-3 [2]) [%]
1 | Cc1cc(C(=O)CN2C(=O)c3ccccc3S2(=O)=O)c(C)n1C(C)C | 101 | 94.7
2 | O=C(NC1=C(NC2CCS(=O)(=O)C2)C(=O)c2ccccc2C1=O)c1ccccc1 (centres undefined) | 102 | 99.7
3 | Cc1cccc(NC(=O)CSc2nc3ccccc3c3nc(CCc4c(C)n[nH]c4C)nn23)c1 | 97.9 | 95.8
4 | CCCOC(=O)c1cccc(Nc2nc(-c3cccnc3)nc3ccccc23)c1 | 99 | 101
5 | CCOC(=O)c1ccc2ncc(C(=O)OCC)c(NCCN(C)C)c2c1 | 73 | 77.3
6 | COc1ccc(-c2nc(NC(=O)c3n[nH]c(=O)c4ccccc34)sc2C)cc1 | 14 | 30.7
7 | Cc1ccc(CC2(OCCN(C)C)CCC(C(C)(C)C)CC2)cc1 (centres undefined) | 99.6 | 97.3
